# Measurements taken from the supplement of paper PMC6992640.
# ± gives the standard deviation of the averaged measurements.
# Legend:
# Assay in all cases: cell viability (% of vehicle); higher = less cytotoxic
# Settings in all cases: 10 µM; 72 h
# HCI01 = tested on: HCI01 (cells of a triple-negative basal-like breast cancer xenograft)
# HCI03 = tested on: HCI03 (cells of an ER-positive luminal breast cancer xenograft)
# HCI09 = tested on: HCI09 (cells of a triple-negative luminal androgen receptor type breast cancer xenograft)
# HCI11 = tested on: HCI11 (cells of an ER-positive luminal breast cancer xenograft)
# HCI13 = tested on: HCI13 (cells of an ER-positive luminal breast cancer xenograft)
# HCI16 = tested on: HCI16 (cells of a triple-negative basal-like breast cancer xenograft)
# UCD52 = tested on: UCD52 (cells of a triple-negative basal-like breast cancer xenograft)
# WHIM2 = tested on: WHIM2 (cells of a triple-negative basal-like breast cancer xenograft)
# WHIM30 = tested on: WHIM30 (cells of a triple-negative basal-like breast cancer xenograft)
# 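Note: PDX cells carrying CMV promoter-driven luciferase, viability read as total photon flux per second by IVIS imaging following D-luciferin, vehicle control 0.1% DMSO.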
SMILES,cell viability (HCI01),cell viability (HCI03),cell viability (HCI09),cell viability (HCI11),cell viability (HCI13),cell viability (HCI16),cell viability (UCD52),cell viability (WHIM2),cell viability (WHIM30)
CCCCOc1ccc(C(=O)CCN2CCCCC2)cc1.Cl [Dyclonine HCl],91.4 ± 36,110,98.2 ± 18,110,60.5 ± 2.6,88.6,90.6 ± 12,40 ± 16,129 ± 30
Cl.O=C1c2cccc3c2C(CCC3)CN1C1CN2CCC1CC2 (stereo unspecified) [Palonosetron HCl],86 ± 15,87.8,118 ± 38,94.8,100 ± 12,111,76.3 ± 4.4,82.6 ± 5.7,104 ± 8.2
CC(C)(C)N.CCCC(NC(C)C(=O)N1C(C(=O)O)CC2CCCCC21)C(=O)OCC (stereo unspecified) [Perindopril Erbumine],84.9 ± 13,101,95.1 ± 11,93.5,129 ± 5.6,108,72.44 ± 0.41,98.2 ± 1.5,114 ± 28
Cl.N#Cc1ccc2[nH]cc(CCCCN3CCN(c4ccc5oc(C(N)=O)cc5c4)CC3)c2c1 [Vilazodone Hydrochloride],135 ± 3.5,103,104 ± 18,122,113 ± 6.7,166,111 ± 3.3,109 ± 20,112 ± 17
C=CC[C@@H]1/C=C(\C)C[C@H](C)C[C@H](OC)[C@H]2O[C@@](O)(C(=O)C(=O)N3CCCC[C@H]3C(=O)O[C@H](/C(C)=C/[C@@H]3CC[C@@H](O)[C@H](OC)C3)[C@H](C)[C@@H](O)CC1=O)[C@H](C)C[C@@H]2OC [Tacrolimus (FK506)],55.9 ± 45,112,50.6 ± 16,85.4,99.2 ± 6.4,92,83.4 ± 4.2,85.9 ± 20,166 ± 19
O=C([O-])Cc1ccccc1Nc1c(Cl)cccc1Cl.[Na+] [Diclofenac Sodium],94.9 ± 18,120,81.3 ± 5.4,73.9,105 ± 26,111,73.6 ± 8.9,90.2 ± 14,81.348 ± 0.07
CNC(=C[N+](=O)[O-])NCCSCc1csc(CN(C)C)n1 [Nizatidine],150 ± 9.3,120,108 ± 15,92.7,96.2 ± 5.7,133,83.6 ± 12,96.6 ± 1.9,123 ± 17
CC12CCC3=C4CCC(=O)C=C4CCC3C1CCC2(O)CC#N (stereo unspecified) [Dienogest],178 ± 40,124,94.3 ± 2.7,82.2,170 ± 3.3,164,92.3 ± 3.2,105 ± 6.8,139 ± 9
C=CCc1cc(OC)c(O)c(C(=O)NCCO)c1 [Alibendol],98.3 ± 18,139,107 ± 17,110,68 ± 5,133,109 ± 3.4,115 ± 23,138 ± 20
CN(C)C(=N)N=C(N)N.Cl [Metformin HCl],100 ± 14,123,92.5 ± 13,86.2,102 ± 6.9,117,82.2 ± 4.7,91.7 ± 3.1,136 ± 14
"CC(CN1CC(=O)NC(=O)C1)N1CC(=O)NC(=O)C1.Cl (stereo unspecified) [Dexrazoxane HCl (ICRF-187, ADR-529)]",64.8 ± 50,134,107 ± 3.7,97.9,96.3 ± 1.9,84.2,96.1 ± 14,70.2 ± 19,114 ± 1.9
O=C(O)C1=CC(=NNc2ccc([O-])c(C(=O)[O-])c2)C=CC1=O.[Na+].[Na+] [Olsalazine Sodium],123 ± 2.4,108,127 ± 47,102,120 ± 30,88.2,91.8 ± 7.2,86.8 ± 7.9,112 ± 7.4
CC(=O)SCC(Cc1ccccc1)C(=O)NCC(=O)OCc1ccccc1 (stereo unspecified) [Racecadotril],106 ± 19,111,92.8 ± 9.8,93.3,114 ± 8.9,104,65.6 ± 16,92.8 ± 1.4,79.3 ± 9
CC(CCC(=O)O)C1CCC2C3C(O)CC4CC(O)CCC4(C)C3CC(O)C12C (stereo unspecified) [Cholic acid],96 ± 8.2,142,89.6 ± 7.1,87.2,109 ± 9.5,98.7,101.2 ± 0.7,96.7 ± 11,99.9 ± 11
CC(=O)NCC1CN(c2ccc(N3CCOCC3)c(F)c2)C(=O)O1 (stereo unspecified) [Linezolid],99.5 ± 2.9,108,93.8 ± 5.2,103,98.1 ± 3,110,81 ± 12,80.7 ± 1.3,137 ± 14
Br.CN1CCCC1Cc1c[nH]c2ccc(CCS(=O)(=O)c3ccccc3)cc12 (stereo unspecified) [Eletriptan HBr],91.4 ± 17,108,80.12 ± 0.74,86.1,83.7 ± 7.3,113,87 ± 9.9,83.3 ± 4.5,163 ± 24
Cc1nc2n(c(=O)c1CCN1CCC(c3noc4cc(F)ccc34)CC1)CCCC2O (stereo unspecified) [Paliperidone],106 ± 11,172,94.6 ± 17,86.3,117 ± 4,113,113 ± 7.6,135 ± 24,127 ± 4.2
Cl.Nc1c2c(nc3ccccc13)CCCC2 [Tacrine hydrochloride],81.8 ± 14,119,90.7 ± 4.3,97,87.7 ± 6.4,98.3,96.6 ± 4.1,76.3 ± 2.9,87.06 ± 0.45
COc1c(N2CCNC(C)C2)c(F)cc2c(=O)c(C(=O)O)cn(C3CC3)c12 (stereo unspecified) [Gatifloxacin],99.3 ± 31,81.1,75 ± 10,124,82.6 ± 7.6,92.2,140 ± 6.7,59.6 ± 23,124 ± 24
CCC1OC(=O)C(C)C(OC2CC(C)(OC)C(O)C(C)O2)C(C)C(OC2OC(C)CC(N(C)C)C2O)C(C)(OC)CC(C)C(=O)C(C)C(O)C1(C)O (stereo unspecified) [Clarithromycin],112 ± 5.1,137,94.7 ± 19,116,125 ± 11,96.6,95.5 ± 8.8,104 ± 10,113 ± 22

SMILES,cell viability (HCI01),cell viability (HCI03),cell viability (HCI09),cell viability (HCI11),cell viability (HCI13),cell viability (HCI16),cell viability (UCD52),cell viability (WHIM2),cell viability (WHIM30)
CO[C@H]1/C=C/O[C@@]2(C)Oc3c(C)c(O)c4c(O)c(c5c(nc6cc(C)ccn65)c4c3C2=O)NC(=O)/C(C)=C\C=C\[C@H](C)[C@H](O)[C@@H](C)[C@H](O)[C@@H](C)[C@H](OC(C)=O)[C@@H]1C [Rifaximin (Xifaxan)],121 ± 13,115,114 ± 43,98.8,98.8 ± 33,97.6,91.9 ± 7.9,68.6 ± 13,128 ± 12
CN(C)CCCN1c2ccccc2CCc2ccc(Cl)cc21.Cl [Clomipramine HCl],102 ± 22,108,74.2 ± 2.6,69.7,88.4 ± 10,88.4,61.1 ± 1.7,58 ± 1.1,94.4 ± 13
Cc1cc(NS(=O)(=O)c2ccc(N)cc2)no1 [Sulfamethoxazole],115 ± 29,127,107 ± 30,95.4,120 ± 1.2,154,99.6 ± 4.2,117.5 ± 0.64,196 ± 4
COc1cc(C=CC(=O)CC(=O)C=Cc2ccc(O)c(OC)c2)ccc1O [Curcumin],94.5 ± 54,135,69.3 ± 40,51,98.4 ± 44,110,127 ± 22,145 ± 53,197 ± 9.6
C=C1C(CO)C(O)CC1n1cnc2c(=O)nc(N)[nH]c21.O (stereo unspecified) [Entecavir Hydrate],110 ± 5.2,104,91.1 ± 4.7,99.5,82.7 ± 5.4,108,103 ± 13,81.3 ± 11,107 ± 9.8
CN(C)CCCOc1nn(Cc2ccccc2)c2ccccc12.Cl [Benzydamine HCl],171 ± 76,85.4,79 ± 16,104,66.2 ± 11,163,100.3 ± 0.44,116 ± 6.4,123 ± 18
CCC1=CC2CN(C1)Cc1c([nH]c3ccccc13)C(C(=O)OC)(c1cc3c(cc1OC)N(C)C1C(O)(C(=O)OC)C(OC(C)=O)C4(CC)C=CCN5CCC31C54)C2.O=C(O)C(O)C(O)C(=O)O.O=C(O)C(O)C(O)C(=O)O (stereo unspecified) [Vinorelbine ditartrate],106 ± 17,112,65.2 ± 5.9,109,39 ± 7.7,122,55.7 ± 4,57.2 ± 2.2,95.5 ± 16
CN1C(C(=O)Nc2ccccn2)=C(O)c2sccc2S1(=O)=O [Tenoxicam],122 ± 9.7,126,114 ± 24,89.7,64.9 ± 7.4,119,87.2 ± 4.1,123 ± 33,159 ± 5.4
CCCCC(=O)N(Cc1ccc(-c2ccccc2-c2nn[nH]n2)cc1)C(C(=O)O)C(C)C (stereo unspecified) [Valsartan],112 ± 6,118,118 ± 24,97.2,116 ± 24,119,108 ± 10,101 ± 16,199 ± 25
CCOC(=O)NC1CCC2C(C1)CC1C(=O)OC(C)C1C2C=Cc1ccc(-c2cccc(F)c2)cn1 (stereo unspecified) [Vorapaxar],132 ± 37,121,90.5 ± 21,104,84.1 ± 22,108,76.4 ± 3.5,115 ± 27,72.6 ± 10
CCCCOc1cc(C(=O)NCCN(CC)CC)c2ccccc2n1 [Dibucaine],94.3 ± 30,158,95.5 ± 9.9,93.9,135 ± 2,135,81.16 ± 0.71,95.1 ± 14,89.012 ± 0.00099
CCOC(=O)C1=C(C)NC(C)=C(C(=O)OC)C1c1cccc(Cl)c1Cl (stereo unspecified) [Felodipine],116 ± 5,117,118 ± 6.6,114,112 ± 15,97.9,88.5 ± 2.3,102 ± 10,124 ± 2.7
Nc1c(CC(=O)[O-])cccc1C(=O)c1ccc(Br)cc1.[Na+] [Bromfenac Sodium],134 ± 34,104,82.1 ± 13,103,76.6 ± 16,96.2,89 ± 4,132 ± 25,111 ± 6.5
O=C(CCCN1CCC(O)(c2ccc(Cl)cc2)CC1)c1ccc(F)cc1 [Haloperidol],63.3 ± 37,102,86.1 ± 10,90,89.6 ± 9.9,117,61.6 ± 2.5,90.8 ± 36,121 ± 8.7
Cc1cc(=O)n(-c2ccccc2)n1C [Antipyrine],110 ± 15,131,101 ± 10,103,88.6 ± 1.1,95.9,98.2 ± 7.5,106 ± 30,125 ± 11
O=C1CCc2cc(OCCCCc3nnnn3C3CCCCC3)ccc2N1 [Cilostazol],133 ± 7.6,125,78.2 ± 12,106,126 ± 24,93.7,80.8 ± 7.3,191 ± 27,125 ± 25
C=CCNC(N)=S [Allylthiourea],96.4 ± 7.7,118,94.1 ± 19,97.4,64.8 ± 14,107,129 ± 35,108 ± 35,130 ± 8
CC12CCC3c4ccc(O)cc4CC(CCCCCCCCCS(=O)CCCC(F)(F)C(F)(F)F)C3C1CCC2O (stereo unspecified) [Fulvestrant],137 ± 7.5,89.1,65.5 ± 7.2,85.6,53 ± 6.5,95.7,78.9 ± 3.8,77.5 ± 36,129 ± 12
O=C(Oc1ccccc1C(=O)O)c1ccccc1O [Sasapyrine],113 ± 14,109,108 ± 17,104,74.4 ± 6.4,122,90.2 ± 1.2,123 ± 24,142 ± 7.2
